Experimental data: PubChem BioAssay (Tox21)
Results filed as inconclusive are left out. A call without a number means that no potency is given here. Active and inactive are the calls of the source. Calls come from the whole dose curve; as a rule, active = well fitted cell-killing curve with a large enough effect in the repeat runs; inconclusive = weak or mixed curves; inactive = flat fitted curve, though single readings scatter.
Potency is the fitted concentration of half-maximal effect.

Assay: qHTS RealTime-Glo MT Cell Viability Assay in HepG2 cells - 24 hour (AID 1224867); note: nearly all actives have a fitted effect of over 50% in size
Conditions: RealTime-Glo luminescence; series mostly up to 76.8 µM
Excerpt: U.S. Tox21 Program National Center for Advancing Translational Sciences [NCATS] NIH Chemical Genomics Center [NCGC] U.S. Environmental Protection Agency [EPA] National Institutes of Environmental Health Sciences [NIEHS] National Toxicology Program [NTP] U.S. Food and Drug Administration [FDA] Tox21 Assay Overview: Measure of cell viability is critical in the cell-base assay. Analysis of cell viability is necessary for the characterization of cell responses to cytotoxic drugs and environmental stress. A RealTime-Glo MT Cell Viability Assay to monitor cell viability in real time of continues cell culture during 40 hours of compound treatment was used to screen Tox21 10K library compounds in HepG2 cells. The RealTime-Glo MT Cell Viability Assay is a nonlytic, homogeneous, bioluminescent method to measure cell viability in real time using a simple, plate-based method. The assay involves adding NanoLuc luciferase and a cell-permeant prosubstrate to cells in culture. Viable cells reduce the proprietary prosubstrate to generate a substrate for NanoLuc luciferase. This substrate diffuses from cells into the surrounding culture medium, where it is rapidly used by the NanoLuc Enzyme to produce a luminescent signal. The signal correlates with the number of viable cells, making the assay well suited for cytotoxicity studies.
Tox21 Assay Protocol Summary: The mixture of HepG2 cell suspension and reagents were dispensed at 600cells/6 ul/well in 1536-well tissue culture treated black solid bottom plates using a Multidrop dispenser. After the assay plates were incubated at a 37 C/5% CO2 incubator for 5 hours, 23 nL of compounds dissolved in DMSO, positive and negative controls was transferred to the assay plate by a pintool work station. The plates were incubated at 37 C for 40 hours. The luminescence intensity were measured at 0h, 8h, 16h, 24h, 32h and 40h time points using ViewLux plate reader during compound treatment.
With `C[C@@H]1C[C@H]2O[C@@]3(O[C@@H]2C(C)(C)O)[C@H](O)[C@@]2(C)[C@@H]4CC[C@H]5C(C)(C)[C@@H](O[C@@H]6OC[C@@H](O)[C@H](O)[C@H]6O)CC[C@@]56C[C@@]46CC[C@]2(C)[C@@H]13` the Potency was “inactive”. In the case of `CCOC(=O)C(O)c1ccccc1` (stereo not given), the Potency is reported as “inactive”. In the case of `C1CCCNCCC1`, the Potency is reported as “inactive”. With `CCCCO` the Potency was “inactive”. For `CCOC(=O)C(F)(F)F`, the Potency was “inactive”. In the case of `CC(C)Nc1ccc(NC(C)C)c2c1C(=O)c1ccccc1C2=O`, the Potency is reported as “inactive”. For `Cn1c(=O)cc(Oc2ccc(F)cc2F)c2cnc(NCC(C)(C)O)nc21`, the Potency was “inactive”. With `CCc1cc(C2=C(C(=O)O)N(c3ccccc3C(F)(F)F)S(=O)(=O)c3ccccc32)cc2c1OCO2` the Potency was “inactive”. For `CCOC(=O)C(=O)CCc1ccccc1`, the Potency was “inactive”. In the case of `OCCN1CCN(CCCN2c3ccccc3C=Cc3ccccc32)CC1`, the Potency is reported as “inactive”. For `CN1CCN(C(c2ccccc2)c2ccccc2)CC1`, the Potency was “inactive”. In the case of `Nc1ncn([C@H]2C[C@H](O)[C@@H](CO)O2)c(=O)n1`, the Potency is reported as “inactive”. With `CC(=O)NO` the Potency was “inactive”. For `CCCCCC[C@@H](O)C/C=C\CCCCCCCC(=O)OC`, the Potency was “inactive”. In the case of `COC(=O)C1=C(C)NC(COC(N)=O)=C(C(=O)OC(C)C)C1c1cccc(Cl)c1Cl` (stereo not given), the Potency is reported as 23.9 µM (active). For `Cc1cc(C(=O)O)ccc1[N+](=O)[O-]`, the Potency was “inactive”. For `CC1=CC[C@H](C(C)C)C=C1`, the Potency was “inactive”. With `Cc1cccc(C)c1OCC(=O)N[C@@H](Cc1ccccc1)[C@@H](O)C[C@H](Cc1ccccc1)NC(=O)[C@H](C(C)C)N1CCCNC1=O` the Potency was “inactive”. With `CCO[C@H](Cc1ccc(OCCc2ccc(OS(C)(=O)=O)cc2)cc1)C(=O)O` the Potency was “inactive”. In the case of `COc1cc2nc(Cl)nc(N)c2cc1OC`, the Potency is reported as “inactive”. With `C=CCOC(=O)CCC1CCCCC1` the Potency was “inactive”. For `CCOC(=O)Cc1cccc2ccccc12`, the Potency was “inactive”. With `O=S(=O)(Oc1ccc(Cl)cc1)c1ccccc1` the Potency was “inactive”. In the case of `C=C1[C@H]2CC[C@@H]3[C@H]2C(C)(C)CCC[C@]13C`, the Potency is reported as “inactive”. In the case of `Nc1ccc(S(=O)(=O)Nc2ccccc2)cc1`, the Potency is reported as “inactive”. With `Brc1c2ccccc2c(Br)c2ccccc12` the activity change, negative = cytotoxicity was 2.73% [at 6.97 µM] (inactive). With `CCCCCCCCCCCC(=O)OC[C@@H](O)[C@H]1OC[C@H](OCCO)[C@H]1OCCO` the Potency was “inactive”. In the case of `O=C1CCC(=O)O1`, the Potency is reported as “inactive”. For `CCCCCCCN`, the Potency was “inactive”. For `CC(C)=CCC/C(C)=C/CC/C(C)=C/CO`, the Potency was “inactive”. In the case of `CCCCCCCCO[C@@H]1O[C@H](CO)[C@@H](O)[C@H](O)[C@H]1O`, the Potency is reported as “inactive”. For `COc1ccc(-c2nc3ccc(C4=NNC(=O)CC4C)cc3[nH]2)cc1` (stereo not given), the Potency was “inactive”. With `CN(C)C(=O)NC1(c2ccccc2)CCN(CC[C@@]2(c3ccc(F)c(F)c3)CN(C(=O)c3ccccc3)CCO2)CC1` the Potency was “inactive”. For `OCCNCc1ccccc1`, the Potency was “inactive”. With `O=P(O)(OCc1ccccc1)OCc1ccccc1` the Potency was “inactive”. With `CN1C[C@H]2c3ccccc3Oc3ccc(Cl)cc3[C@@H]2C1` the Potency was “inactive”. For `COC(=O)c1ccc(I)cc1S(=O)(=O)NC(=O)Nc1nc(C)nc(OC)n1`, the Potency was “inactive”. For `Cc1cc(N)c2cc(NC(=O)Nc3ccc4nc(C)cc(N)c4c3)ccc2n1`, the Potency was “inactive”. For `O=C(O)c1ccc(-n2nc(-c3ccccc3O)nc2-c2ccccc2O)cc1`, the Potency was “inactive”. With `CC(=O)c1cccc([N+](=O)[O-])c1` the Potency was “inactive”.
